By viability is commonly meant a read-out of living cells in per cent, often relative to untreated cells.

Screen size: about 2,400 compounds; about 360 (15%) were called active. These entries were drawn from the full list. Measured potencies and affinities stand elsewhere. Unmarked numbers belong to inactive results.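 How the source made its calls: active means viability falls under 70% at one or more tested concentrations, taken as toxicity; inactive means viability stays over 70% at every dose.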

This assay can be described thus: viability loss in HeLa cells – cytotoxicity control for MgcRacGAP inhibitor project, dose response (AID 624300).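 Further: 100% = median of untreated control wells on the same plate.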 The note with it: CellTiter-Glo luminescence, 24 h; series mostly up to 100 µM; viability: at the top concentration.
`COC(=O)CC1SC(=O)NC1=Nc1ccc(O)cc1` (centres undefined): the “viability” value was 113%.
Consider `S=c1[nH]c2ccccc2n2c(=S)[nH]nc12`, for which the “viability” value is 87.8%.
As for `O=C(CNC(=O)c1cccs1)N/N=C/c1ccc(O)cc1O`, the “viability” value is 102%.
Regarding `COc1ccc(N2CCN(C(CNS(=O)(=O)c3cccs3)c3cccnc3)CC2)cc1` (centres undefined), the “viability” value was 98.2%.
As for `O=C1Nc2ccccc2C1=Nc1ccc2[nH]c3ccccc3c2c1`, the “viability” value is 103%.
For the molecule `COc1ccc(CN(C)CC(=O)Nc2ccc(Cl)cc2C(F)(F)F)c(OC)c1`, the “viability” value is 82.5%.
With `O=S(=O)(O)c1cc(O)c2ccc(Nc3ccccc3)cc2c1`, the “viability” value is 103%.
Take `O=S(=O)(O)c1ccc(O)c2cc(Nc3ccccc3)ccc12`: the “viability” value is 104%.
`CCOc1ccccc1Oc1cn[nH]c1-c1ccc(O)cc1O`: the “viability” value is 86.2%.
Take `COc1cc(CNc2ccc3[nH]c(=O)[nH]c3c2)ccc1OCc1cccc(C)c1`: the “viability” value is 97%.
In the case of `COc1cc(/C=C2\Oc3cc(O)ccc3C2=O)ccc1O` it was 113%; in that of `COc1cc(/C=C2/C(=O)NN(c3ccc(Cl)cc3)C2=O)cc(Br)c1O`, 104%; in that of `O=C1/C(=C/c2ccc(O)c(O)c2)Oc2cc(O)ccc21`, 100%.
Turning to `O=C1ON=C(c2ccccc2)/C1=C/c1ccco1`, the “viability” value is 81.6%.
On to `CCOc1cc(/C=N/NC(=O)c2c(-c3ccccc3)noc2C)ccc1O`, for which the “viability” value was 113%.
On to `COC(=O)C1=C(O)/C(=C\c2ccc(O)c(OC)c2)N=C1C`, for which the “viability” value was 104%.
Take `O=[N+]([O-])c1cccc(S(=O)(=O)N/N=C/c2ccc(O)cc2)c1`: the “viability” value is 114%.
In the case of `COc1cc(/C=C/CN2CCC(Oc3ccc(C(=O)N4CCCC4)cc3)CC2)ccc1O`, the “viability” value is 89.1%.
In the case of `Nc1ccc(N2CCN(c3ccc(F)cc3)CC2)cc1` it was 103%; in that of `c1ccc(CNc2ccc(N3CCOCC3)cc2)cc1`, 99.7%; in that of `COc1ncnc2c1ncn2CCCNc1ccc(C)c(C)c1`, 98.5%.
In the case of `Cc1[nH]c2ccccc2c1/C=N/Nc1nncn1N` it was 94.1%; in that of `C/C(=N\Nc1nc2ccccc2[nH]1)c1cccs1`, 83%; in that of `O=C(O)c1ccc(N/N=C/c2c[nH]c3ccccc23)cc1`, 103%.
The value for `Cc1cc(C)nc(N/N=C/c2c[nH]c3ccccc23)n1` was 105%; that for `O=c1cc(CN2CCOCC2)c2ccc(O)c(O)c2o1` was 87.7%; that for `COc1cc(/C=N/NC(=O)Cn2nnc3ccccc32)ccc1O` was 99.2%.
In the case of `O=C(Nc1ccc(O)cc1)c1cc2ccccc2c(=O)s1`, the “viability” value was 107%.
For `CC[N+](CC)(CC)CCCCOc1ccc2c(c1)C(=O)c1cc(OCCCC[N+](CC)(CC)CC)ccc1-2`, the “viability” value was 99.7%.
In the case of `FC(F)(F)c1cccc(N2CCC(N=CN3CCCCCC3)=N2)c1` it was 94.9%.
Take `Oc1ccc(C=NNc2ccccn2)c(O)c1`: the “viability” value is 89.5%.
In the case of `Oc1ccc(/C=N/Nc2ccc(C(F)(F)F)cn2)cc1` it was 98%; in that of `Oc1cccc(Nc2ccccc2)c1`, 95.9%.
For `Nc1ccc(Nc2ccccc2)c(Cl)c1`, the “viability” value is 94.6%.

The record behind these values is PubChem BioAssay AID624300 (Southern Research Specialized Biocontainment Screening …, 2012).
